A number with no mark means an inactive call.
Test system: HCC1569
Assay: H1.0 immunofluorescence intensity relative to DMSO (% of DMSO); higher = stronger H1.0 induction, active = 140 or more
Conditions: concentration: 10 µM; 24 h
Procedure, shortened: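 H1.0 nuclear intensity or cell number is expressed as percent of the plate control, with the median of replicates taken. HCC1569 and TDF cells were treated with compounds at 10 µM for 24 h at 37 °C, in triplicate, then fixed and immunostained for H1.0 with DAPI as a nuclear stain. HCC1569 values were smoothed to correct for positional effects.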
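Further: TDF is a line of transformed human dermal fibroblasts of mesenchymal origin.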

Row | Compound | H1.0 immunofluorescence intensity
1 | CC(N)Cc1c[nH]c2ccc(OCc3cccs3)cc12.Cl (stereo not given) | 92.8
2 | O=C(O)CCCc1ccc(N(CCCl)CCCl)cc1 [Chlorambucil] | 98.4
3 | Cc1[nH]c2ccc(Cl)cc2c1C1=CCNCC1.Cl | 120
4 | CCCCCC=CCC=CCC=CCCCCCCC(=O)NCCO [Anandamide (20:3,n-6)] | 103
5 | COc1cc2c(c3oc4cccc(O)c4c(=O)c13)C1C=COC1O2 (stereo not given) [Sterigmatocystin] | 92.2
6 | CC1CCC2N(C1)CC1C3CC4C(CC(=O)C5CC(O)CCC54C)C3CCC1C2(C)O (stereo not given) [Imperialine] | 92.1
7 | CC(NC(C)(C)C)C(=O)c1cccc(Cl)c1 (stereo not given) [Amfebutamone] | 116
8 | CC12C(=O)OC(=O)C1(C)C1CCC2O1 (stereo not given) [Cantharidin] | 187 (active)
9 | Br.Br.CN(C)CCN(C)CCc1ccc(Cl)c(Cl)c1 | 110
10 | COc1ccc2c(c1)N1C(C=C(C)C)OOC(C)(C)CC3C1C2C(O)C1(O)C(=O)N2CCCC2C(=O)N31 (stereo not given) [Verruculogen] | 98.1
11 | Cc1nc(-c2ccc(-c3ccc(C(=O)N4CCc5cc6c(cc54)C4(CCN(C)CC4)CO6)cc3)c(C)c2)no1.Cl | 150 (active)
12 | COc1ccc(C(=O)N2CCCC2=O)cc1 [Aniracetam] | 95
13 | NC(=O)CN1CCCC1=O [Piracetam] | 103
14 | NC(=S)NN=Cc1coc2ccccc2c1=O.[Cl][Cu][Cl] | 100
15 | COc1cc2c(cc1O)CCNC2C (stereo not given) [Salsoline] | 95.5
16 | C=C1C2CC3(C1O)C1CC4C5(C)CCC(O)C4(C1N(CC)C5)C3CC2=O (stereo not given) [Songorine] | 91.7
17 | CCN(CC)C(=O)NC1CC2c3cccc4[nH]cc(c34)CC2N(C)C1 (stereo not drawn) [R(+)-Terguride] | 99.5
18 | CC1Cc2cc3c(cc2C(c2ccc(N)cc2)=NN1)OCO3 (stereo not given) | 98.2

Row | Compound | H1.0 immunofluorescence intensity
19 | Br.COC1CC=C2CCN3CCC4=C(CC(=O)OC4)C23C1 (stereo not drawn) [Dihydro-beta-erythroidine hydrobromide] | 93.8
20 | CC(=O)OC1CC2CCC3C(CCC4(C)C3CC([N+]3(C)CCCCC3)C4OC(C)=O)C2(C)CC1[N+]1(C)CCCCC1.[Br-].[Br-] (stereo not given) [Pancuronium bromide] | 99.5
21 | COc1ccc2c(c1OC)C(=O)OC2C1c2cc3c(cc2CCN1C)OCO3 (stereo not given) | 95.3
22 | C#CCN(C)C(C)Cc1ccccc1.Cl [(R)-(-)-Deprenyl.HCl] | 101
23 | Cl.N[C@@H](CCl)C(=O)O [beta-Chloro-L-alanine hydrochloride] | 91.9
24 | CC1CCCC(O)CCCCCc2cc(O)cc(O)c2C(=O)O1 (stereo not given) | 99.2
25 | CCN(CC)c1ncnc2c1ncn2C1OC(COP(=O)([O-])OP(=O)([O-])C(Br)(Br)P(=O)([O-])O)C(O)C1O.[Na+].[Na+].[Na+] (stereo not given) | 96.5
26 | CN(C)C1C(=O)C(C(N)=O)=C(O)C2(O)C(=O)C3=C(O)c4c(O)cccc4C(C)(O)C3CC12 (stereo not given) [Tetracycline] | 95.2
27 | CN1C2CC(OC(=O)C(CO)c3ccccc3)CC1C1OC12 (stereo not given) [Scopolamine] | 96.7
28 | C1CCC(NC2CCCCC2)CC1 | 100
29 | N#CC(C#N)=Cc1ccc([N+](=O)[O-])c(O)c1 [Tyrphostin AG 126] | 103
30 | NC(=O)CN1CC(O)CC1=O (stereo not given) [Oxiracetam] | 95.4
31 | CCC1CN2CCc3cc(OC)c(OC)cc3C2CC1CC1NCCc2cc(OC)c(OC)cc21.Cl.Cl (stereo not given) [Emetine dihydrochloride hydrate] | 99
32 | CN(C)C(=O)Oc1cccc([N+](C)(C)C)c1.COS(=O)(=O)[O-] | 98.3
33 | CC(N)C(=O)OC(C)(C)Cc1ccc(Cl)cc1.Cl (stereo not given) [Alaproclate hydrochloride] | 88.6
34 | CCCCCN(C)CCC(O)(P(=O)([O-])O)P(=O)(O)O.[Na+] | 102
35 | CC1Cc2c(Cl)cc(C(=O)NC(Cc3ccccc3)C(=O)O)c(O)c2C(=O)O1 (stereo not given) [Ochratoxin A] | 92.1

Source: the supplement of paper PMC7156485
